Data taken from the supplement of paper PMC3545927.
The list shows a part of the results. The hit rate among all sequences tested is not known here.

Biological target: furin, P09958
Assay: furin cleavage Z-score vs untreated control; higher = more cleavage, active = 3.5 or more, inactive = 1 or less, 8 variable residues between constant flanks
Summary of the method: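 Read counts from sequencing released DNA gave abundance for each bead-bound 8-mer peptide–cDNA fusion cut by purified furin over 7.5, 15 or 30 min. The cleavage Z-score compares log counts with furin-free reactions after lowess adjustment and median absolute deviation scaling.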
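Also: purified furin at 1:10 enzyme:substrate in 50 mM HEPES pH 7.5.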

furin, P09958, sequence (P09958 whole entry): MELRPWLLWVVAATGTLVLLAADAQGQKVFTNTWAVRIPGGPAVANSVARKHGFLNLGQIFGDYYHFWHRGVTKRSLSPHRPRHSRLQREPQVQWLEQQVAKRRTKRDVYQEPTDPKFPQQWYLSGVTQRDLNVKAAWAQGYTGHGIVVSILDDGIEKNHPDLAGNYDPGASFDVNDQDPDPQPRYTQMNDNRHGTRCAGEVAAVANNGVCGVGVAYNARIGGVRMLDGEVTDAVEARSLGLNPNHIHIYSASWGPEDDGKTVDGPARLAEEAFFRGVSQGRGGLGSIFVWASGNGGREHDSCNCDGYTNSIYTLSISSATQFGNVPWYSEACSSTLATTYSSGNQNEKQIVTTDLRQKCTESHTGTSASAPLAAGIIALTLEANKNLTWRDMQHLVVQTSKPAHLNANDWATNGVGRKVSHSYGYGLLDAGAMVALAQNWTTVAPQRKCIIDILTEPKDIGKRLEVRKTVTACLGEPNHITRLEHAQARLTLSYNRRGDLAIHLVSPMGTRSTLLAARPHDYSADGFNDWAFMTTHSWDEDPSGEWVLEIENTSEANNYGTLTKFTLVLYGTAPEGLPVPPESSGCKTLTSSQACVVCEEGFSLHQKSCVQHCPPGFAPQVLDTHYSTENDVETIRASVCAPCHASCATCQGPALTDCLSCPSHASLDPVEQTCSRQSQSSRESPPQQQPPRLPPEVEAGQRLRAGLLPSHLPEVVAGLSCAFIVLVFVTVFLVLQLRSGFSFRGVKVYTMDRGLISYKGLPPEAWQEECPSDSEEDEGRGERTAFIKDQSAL

## CAESENKVVIAGNASASA [HC1283]
7.5 min
  furin cleavage Z-score: -1.56 (inactive)
15 min
  furin cleavage Z-score: -1.01 (inactive)
30 min
  furin cleavage Z-score: -1.31 (inactive)

## CAMEVLRKRSAGNASASA [FS-911]
7.5 min
  furin cleavage Z-score: -0.513 (inactive)
15 min
  furin cleavage Z-score: -0.258 (inactive)
30 min
  furin cleavage Z-score: 0.754 (inactive)

## CAGKELRKRSAGNASASA [FS-998]
7.5 min
  furin cleavage Z-score: 6.16 (active)
15 min
  furin cleavage Z-score: 6.24 (active)
30 min
  furin cleavage Z-score: 6.7 (active)

## CACCCRRKRSAGNASASA [FS-118]
7.5 min
  furin cleavage Z-score: 7.96 (active)
15 min
  furin cleavage Z-score: 7.28 (active)
30 min
  furin cleavage Z-score: 6.41 (active)

## CACQCRFFRSAGNASASA [FS-1313]
7.5 min
  furin cleavage Z-score: 0.733 (inactive)
15 min
  furin cleavage Z-score: -1.88 (inactive)
30 min
  furin cleavage Z-score: -0.461 (inactive)

## CATLERRKRSAGNASASA [FS-1172]
7.5 min
  furin cleavage Z-score: 11.2 (active)
15 min
  furin cleavage Z-score: 9.64 (active)
30 min
  furin cleavage Z-score: 8.54 (active)

## CALPIRRKRSAGNASASA [FS-1028]
7.5 min
  furin cleavage Z-score: 13 (active)
15 min
  furin cleavage Z-score: 13.8 (active)
30 min
  furin cleavage Z-score: 9.29 (active)

## CAKVKANLLSAGNASASA [HC1409]
7.5 min
  furin cleavage Z-score: 0.199 (inactive)
15 min
  furin cleavage Z-score: -1.82 (inactive)
30 min
  furin cleavage Z-score: -0.858 (inactive)

## CADYMEECSQAGNASASA [HC1809]
7.5 min
  furin cleavage Z-score: 0.775 (inactive)
15 min
  furin cleavage Z-score: 0.374 (inactive)
30 min
  furin cleavage Z-score: -0.614 (inactive)

## CAMEQCSQHLAGNASASA [HC1722]
7.5 min
  furin cleavage Z-score: 2.51
15 min
  furin cleavage Z-score: 1.08
30 min
  furin cleavage Z-score: 0.422 (inactive)

## CANGTMRIVGAGNASASA [HC1181]
7.5 min
  furin cleavage Z-score: 0.253 (inactive)
15 min
  furin cleavage Z-score: 1.69
30 min
  furin cleavage Z-score: -0.0933 (inactive)

## CAEVVTITWVAGNASASA [HC145]
7.5 min
  furin cleavage Z-score: -0.85 (inactive)
15 min
  furin cleavage Z-score: 0.512 (inactive)
30 min
  furin cleavage Z-score: -0.407 (inactive)

## CAIFRAAVCTAGNASASA [HC750]
7.5 min
  furin cleavage Z-score: -0.737 (inactive)
15 min
  furin cleavage Z-score: -0.718 (inactive)
30 min
  furin cleavage Z-score: -0.0235 (inactive)

## CACCSMSYSWAGNASASA [HC1370]
7.5 min
  furin cleavage Z-score: 0.447 (inactive)
15 min
  furin cleavage Z-score: -0.385 (inactive)
30 min
  furin cleavage Z-score: 0.225 (inactive)

## CATLARRKRSAGNASASA [FS-1423]
7.5 min
  furin cleavage Z-score: 11.4 (active)
15 min
  furin cleavage Z-score: 11.2 (active)
30 min
  furin cleavage Z-score: 9.32 (active)

## CADRHFRKRSAGNASASA [FS-925]
7.5 min
  furin cleavage Z-score: 9.05 (active)
15 min
  furin cleavage Z-score: 11.3 (active)
30 min
  furin cleavage Z-score: 9.58 (active)

## CASNGRRKRSAGNASASA [FS-1570]
7.5 min
  furin cleavage Z-score: 11 (active)
15 min
  furin cleavage Z-score: 11.1 (active)
30 min
  furin cleavage Z-score: 9.24 (active)

## CAERRKRKRSAGNASASA [FS-1119]
7.5 min
  furin cleavage Z-score: 11.5 (active)
15 min
  furin cleavage Z-score: 11.6 (active)
30 min
  furin cleavage Z-score: 9.13 (active)

## CAEVVTLTWVAGNASASA [HC144]
7.5 min
  furin cleavage Z-score: 0.108 (inactive)
15 min
  furin cleavage Z-score: 1.05
30 min
  furin cleavage Z-score: -0.447 (inactive)

## CACSLTPPHSAGNASASA [HC1415]
7.5 min
  furin cleavage Z-score: -1.29 (inactive)
15 min
  furin cleavage Z-score: -4.97 (inactive)
30 min
  furin cleavage Z-score: -1.14 (inactive)

## CATRSFGSSSAGNASASA [HC1335]
7.5 min
  furin cleavage Z-score: 0.518 (inactive)
15 min
  furin cleavage Z-score: -0.799 (inactive)
30 min
  furin cleavage Z-score: -0.228 (inactive)

## CATSSSRKRSAGNASASA [FS-572]
7.5 min
  furin cleavage Z-score: 1.17
15 min
  furin cleavage Z-score: 0.258 (inactive)
30 min
  furin cleavage Z-score: 1.99

## CATRSVRKRSAGNASASA [FS-100]
7.5 min
  furin cleavage Z-score: 10 (active)
15 min
  furin cleavage Z-score: 8.16 (active)
30 min
  furin cleavage Z-score: 6.31 (active)

## CAGYRRCRASAGNASASA [HC1508]
7.5 min
  furin cleavage Z-score: 0.58 (inactive)
15 min
  furin cleavage Z-score: -0.0246 (inactive)
30 min
  furin cleavage Z-score: 0.472 (inactive)

## CAWKKPDYEPAGNASASA [HC1311]
7.5 min
  furin cleavage Z-score: -0.0824 (inactive)
15 min
  furin cleavage Z-score: -0.0771 (inactive)
30 min
  furin cleavage Z-score: 0.0457 (inactive)

## CAKKNKRNTNAGNASASA [HC165]
7.5 min
  furin cleavage Z-score: 4.17 (active)
15 min
  furin cleavage Z-score: 6.77 (active)
30 min
  furin cleavage Z-score: 5.31 (active)

## CANKRNTNRRAGNASASA [HC166]
7.5 min
  furin cleavage Z-score: 0.476 (inactive)
15 min
  furin cleavage Z-score: 1.53
30 min
  furin cleavage Z-score: -0.249 (inactive)

## CAPQKKNKRNAGNASASA [HC164]
7.5 min
  furin cleavage Z-score: 5.11 (active)
15 min
  furin cleavage Z-score: 6.33 (active)
30 min
  furin cleavage Z-score: 5.55 (active)

## CAARLIVFPDAGNASASA [HC1449]
7.5 min
  furin cleavage Z-score: -1.5 (inactive)
15 min
  furin cleavage Z-score: -0.858 (inactive)
30 min
  furin cleavage Z-score: -0.313 (inactive)

## CAPVPPPRKKAGNASASA [HC1322]
7.5 min
  furin cleavage Z-score: 0.00444 (inactive)
15 min
  furin cleavage Z-score: 1.55
30 min
  furin cleavage Z-score: 0.99 (inactive)

## CAKKKRMAMAAGNASASA [FS-2867]
7.5 min
  furin cleavage Z-score: -0.103 (inactive)
15 min
  furin cleavage Z-score: 0.494 (inactive)
30 min
  furin cleavage Z-score: 1.89

## CAYRHRKKRNAGNASASA [FS-902]
7.5 min
  furin cleavage Z-score: 2.85
15 min
  furin cleavage Z-score: 1.03
30 min
  furin cleavage Z-score: -0.551 (inactive)

## CAKKMRVWRDAGNASASA [FS-674]
7.5 min
  furin cleavage Z-score: 4.34 (active)
15 min
  furin cleavage Z-score: 5.37 (active)
30 min
  furin cleavage Z-score: 5.78 (active)

## CAPKPQKKNKAGNASASA [HC163]
7.5 min
  furin cleavage Z-score: -1.39 (inactive)
15 min
  furin cleavage Z-score: -0.337 (inactive)
30 min
  furin cleavage Z-score: -0.509 (inactive)

## CAKTTRKKRNAGNASASA [FS-263]
7.5 min
  furin cleavage Z-score: 7.57 (active)
15 min
  furin cleavage Z-score: 8.3 (active)
30 min
  furin cleavage Z-score: 5.21 (active)

## CAVECCSMSYAGNASASA [HC2012]
7.5 min
  furin cleavage Z-score: 0.483 (inactive)
15 min
  furin cleavage Z-score: 1.15
30 min
  furin cleavage Z-score: 0.164 (inactive)

## CAAETHVTGGAGNASASA [HC352]
7.5 min
  furin cleavage Z-score: -0.704 (inactive)
15 min
  furin cleavage Z-score: -0.0263 (inactive)
30 min
  furin cleavage Z-score: -0.814 (inactive)

## CASHITAEAAAGNASASA [HC1250]
7.5 min
  furin cleavage Z-score: -0.151 (inactive)
15 min
  furin cleavage Z-score: -1.71 (inactive)
30 min
  furin cleavage Z-score: -1.91 (inactive)

## CADNVTPIDTAGNASASA [HC1435]
7.5 min
  furin cleavage Z-score: -0.0484 (inactive)
15 min
  furin cleavage Z-score: -0.00567 (inactive)
30 min
  furin cleavage Z-score: -0.908 (inactive)

## CAIASWAIKWAGNASASA [HC515]
7.5 min
  furin cleavage Z-score: -0.183 (inactive)
15 min
  furin cleavage Z-score: 0.294 (inactive)
30 min
  furin cleavage Z-score: -1.7 (inactive)

## CALIHLHQNIAGNASASA [HC505]
7.5 min
  furin cleavage Z-score: 0.141 (inactive)
15 min
  furin cleavage Z-score: -1.53 (inactive)
30 min
  furin cleavage Z-score: 0.884 (inactive)

## CAVHCCSMSYAGNASASA [HC2015]
7.5 min
  furin cleavage Z-score: 0.313 (inactive)
15 min
  furin cleavage Z-score: -1.84 (inactive)
30 min
  furin cleavage Z-score: 0.688 (inactive)

## CAPQLPGIPFAGNASASA [HC1161]
7.5 min
  furin cleavage Z-score: -0.711 (inactive)
15 min
  furin cleavage Z-score: -1.22 (inactive)
30 min
  furin cleavage Z-score: 0.14 (inactive)
